# Assay results: PubChem BioAssay (Tox21)
# Results filed as inconclusive are left out. Calls of active or inactive are those of the source. The call rests on the fitted dose curve.
# Experiment: qHTS assay for small molecule disruptors of the mitochondrial membrane potential - cell viability (AID 720634);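 further: human HepG2 liver cancer cells; nearly all actives have a fitted effect of over 20% in size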
# Details: HepG2 viability, ATP luminescence (CellTiter-Glo), 1 h; series mostly up to 83.2 µM; activity change, negative = cytotoxicity: at the top concentration
# Source text: U.S. Tox21 Program National Center for Advancing Translational Sciences [NCATS] NIH Chemical Genomics Center [NCGC] U.S. Environmental Protection Agency [EPA] National Institutes of Environmental Health Sciences [NIEHS] National Toxicology Program [NTP] U.S. Food and Drug Administration [FDA] Tox21 Assay Overview: Mitochondrial membrane potential (MMP), one of the parameters for mitochondrial function, is generated by mitochondrial electron transport chain that creates an electrochemical gradient by a series of redox reactions. This gradient drives the synthesis of ATP, a crucial molecule for various cellular processes. Measuring MMP in living cells is commonly used to assess the effect of chemicals on mitochondrial function; decreases in MMP can be detected using lipophilic cationic fluorescent dyes. […] The dye accumulates in the mitochondria of healthy cells as aggregates, with red fluorescence. The mitochondrial potential decreases and the dye could not accumulate in the mitochondria and remains in the cytoplasm in monomers, with green fluorescence. In addition to the mitochondrial potential assay, these cells were also used to test the cytotoxicity by determining the cell viability in the culture based on the quantitation of ATP present. The cytotoxicity was measured in the same assay well of MMP assay.
# Tox21 Assay Protocol Summary: 2,000 HepG2 cells in 5 uL/well were dispensed into black, clear-bottom 1536-well plates using a Multidrop Combi (Thermo Scientific) dispenser. The assay plates were incubated for an overnight at 37 C to allow cells to attach to the wells, followed by the transfer of 23 nL compound or DMSO vehicle by a pin tool (Kalypsys). The plates were incubated for 1 hr at 37 C and 5% CO2, followed by the addition of 5 uL of 2X m-MPI dye into each well using Flying Reagent Dispenser (Aurora Discovery) and then CellTiter-Glo reagent was added at 4 uL/well and incubated 30 min at room temperature. Then luminescence intensity was quantified on a ViewLux CCD-based plate reader.
# On the % scale 0 is the no-effect control and ±100 the full control effect.
row,Structure (SMILES),"activity change, negative = cytotoxicity"
1,O=C1C=CCCC1,7.03% [at 95.3 µM] (inactive)
2,O=[N+]([O-])c1ccccc1CCO,-5.9% [at 95.3 µM] (inactive)
3,C(/C=C/C=C/Nc1ccccc1)=Nc1ccccc1,-8.16% (inactive)
4,O=C1OC(=O)C2CC=CCC12 (stereo not given),6.93% [at 95.3 µM] (inactive)
5,Nc1ccc(-c2ccc(F)cc2)cc1,14% (inactive)
6,CC(O)CN (stereo not given),-7.37% (inactive)
7,Cc1ccc2ccccc2c1[N+](=O)[O-],-5.14% (inactive)
8,CC1(C)C(=O)NC(=O)N1CO,4.8% (inactive)
9,O=Cc1ccc(Cl)c([N+](=O)[O-])c1,-12.7% (inactive)
10,CS(C)=O,7.67% (inactive)
11,O=C(Nc1ccccc1)c1cc([N+](=O)[O-])ccc1Cl,-13% (inactive)
12,CC(C)=CCC[C@H](C)CCO,-16.1% (inactive)
13,Nc1ccc(F)cc1F,-5.03% [at 95.3 µM] (inactive)
14,Cc1c(Cl)cccc1[N+](=O)[O-],7.3% (inactive)
15,CC(CN=Cc1ccccc1O)N=Cc1ccccc1O (stereo not given),9.92% (inactive)
16,CC(C)Oc1ccccc1O,9.22% (inactive)
17,CC(=O)Oc1cccc2c1C(=O)c1c(OC(C)=O)cc(C(=O)O)cc1C2=O,-3.02% (inactive)
18,CC(C)CCCCCCCOC(=O)c1ccc(C(=O)OCCCCCCCC(C)C)c(C(=O)OCCCCCCCC(C)C)c1,8.71% (inactive)
19,CC(C)NC(=O)c1ccccc1N,12.7% (inactive)
20,CC1(C)[C@@H]2CC[C@]3(C2)[C@@H]1C(=O)CCC3(C)C,-7.04% (inactive)

row,Structure (SMILES),"activity change, negative = cytotoxicity"
1,O=C(OCCCCCOC(=O)c1ccccc1)c1ccccc1,7.56% (inactive)
2,O=c1c2ccccc2oc2ccccc12,2.42% (inactive)
3,C/C(=C(\CCO)SS/C(CCO)=C(\C)N(C=O)Cc1cnc(C)nc1N)N(C=O)Cc1cnc(C)nc1N,-3.23% (inactive)
4,N#CCCCC(C#N)CCC#N (stereo not given),14.2% (inactive)
5,O=C(O)c1cccnc1Nc1cccc(C(F)(F)F)c1,-16.8% (inactive)
6,O=P(c1ccccc1)(c1ccccc1)c1ccccc1,5.08% (inactive)
7,CC(C)=CCCC(C)C=O (stereo not given),-1.74% (inactive)
8,CCCCOc1ccc(N)cc1,6.27% (inactive)
9,C[Si](C)(C)O[Si](C)(C)O[Si](C)(C)C,6.9% (inactive)
10,O=C(O)c1ccccc1-n1cc(C(=O)O)c(=O)c2cc(Nc3c(F)cc(F)cc3Cl)c(Cl)cc21,2.29% (inactive)
11,CCCCCCC/C=C/C=O,13.9% (inactive)
12,O=C(O)c1cccc(C(=O)O)c1C(=O)O,-5.73% [at 95.3 µM] (inactive)
13,CCCCCO,-2.41% (inactive)
14,O=C1c2ccccc2C(=O)C1c1ccc2cc(S(=O)(=O)O)cc(S(=O)(=O)O)c2n1,-5.11% [at 95.3 µM] (inactive)
15,O=C(O)c1ccccc1[N+](=O)[O-],-6.76% (inactive)
16,Cc1nc2sccn2c(=O)c1CCN1CCC(=C(c2ccc(F)cc2)c2ccc(F)cc2)CC1,-0.716% (inactive)
17,O=C(O)c1ccc2cc(O)ccc2c1,8.25% (inactive)
18,Cc1nc(C)c(C)nc1C,1.26% (inactive)
19,CNc1ccccc1,-4.41% (inactive)
20,c1ccc(-c2ccc(-c3ccccc3)cc2)cc1,-8.07% [at 39.1 µM] (inactive)
